D1 potentiator = potentiators of human D1 dopamine receptor; HEK293 TREx D1 cells, calcium flux, dopamine EC20 potentiation; 0.036% of 360,000 active; AID 504651; potentiation, % at 10 µM; P21728; in the data active means potentiation above about 30%; further: 0% is about no effect
D1 ag = activates the human D1 dopamine receptor; P21728; HEK293 T-REx D1 cells, calcium flux, agonist mode; activation, % at 2 µM; 1% of 360,000 active; in the data active means activation above about 30%; further: 0% is about no effect
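Tetracycline-induced HEK293 TREx D1 cells, force-coupled to calcium signalling, were dye-loaded with a no-wash calcium kit. Compound was pin-added after a 10 s baseline. Fluorescence was read kinetically at 1 cycle/s for 180 s, with calcium rises flagged as agonism.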
TRPV1 PAM = potentiators of human vanilloid receptor 1 (TRPV1); Q8NER1; TRPV1-expressing cells, Fluo-8 calcium influx, capsaicin EC20 potentiation; potentiation, % at 8.33 µM; 0.02% of 320,000 active; in the data active means potentiation above about 80%; inconclusive means between about 30% and that limit; further: 0% is about no effect
Target sequence (Q8NER1 whole entry, looked up): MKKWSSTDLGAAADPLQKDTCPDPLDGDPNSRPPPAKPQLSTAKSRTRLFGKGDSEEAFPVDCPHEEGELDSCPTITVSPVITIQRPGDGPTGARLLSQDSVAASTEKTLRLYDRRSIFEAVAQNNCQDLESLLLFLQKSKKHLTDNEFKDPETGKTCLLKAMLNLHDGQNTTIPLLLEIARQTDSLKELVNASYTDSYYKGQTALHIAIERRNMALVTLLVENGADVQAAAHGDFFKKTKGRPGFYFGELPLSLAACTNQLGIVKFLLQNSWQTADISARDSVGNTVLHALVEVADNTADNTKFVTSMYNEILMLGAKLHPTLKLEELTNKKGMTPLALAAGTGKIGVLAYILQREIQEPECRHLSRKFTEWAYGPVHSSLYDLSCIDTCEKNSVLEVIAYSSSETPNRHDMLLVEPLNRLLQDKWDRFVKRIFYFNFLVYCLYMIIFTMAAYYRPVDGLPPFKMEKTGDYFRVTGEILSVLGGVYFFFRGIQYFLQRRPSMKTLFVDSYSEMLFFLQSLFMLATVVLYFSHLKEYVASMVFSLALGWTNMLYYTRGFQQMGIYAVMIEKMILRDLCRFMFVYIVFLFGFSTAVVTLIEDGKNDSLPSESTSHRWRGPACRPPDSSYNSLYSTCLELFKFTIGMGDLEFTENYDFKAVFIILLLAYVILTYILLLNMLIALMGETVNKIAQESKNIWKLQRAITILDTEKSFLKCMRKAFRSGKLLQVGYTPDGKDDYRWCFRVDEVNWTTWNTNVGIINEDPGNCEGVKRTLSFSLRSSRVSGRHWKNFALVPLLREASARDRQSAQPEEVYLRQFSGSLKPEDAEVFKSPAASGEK
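TRPV1-expressing cells were cultured overnight at 35.5C and loaded with Fluo-8 calcium dye for 40 to 90 min at room temperature. After a 10 s baseline, compound was added and calcium influx was read kinetically for 3 min (ex 480/em 520 nm).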
D1 antag = blocks dopamine activation of the human D1 receptor; 3.2% of 360,000 active; AID 504652; P21728; activity change, negative = inhibition, % at 10 µM; HEK293 TREx D1 cells, calcium flux, dopamine EC80; hits give low values; in the data active means activity change below about -30%; further: on the % scale 0 is the no-effect control and ±100 the full control effect
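Allosteric or orthosteric antagonism assessed as attenuation of the calcium response to EC80 dopamine, added 180 s after compound, in induced HEK293 Trex D1 cells loaded with no-wash calcium dye.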
TRPV1 agonist = human TRPV1 agonism. activation, % at 8.33 µM. 0.19% of 320,000 active. TRPV1-expressing cells, Fluo-8 calcium influx, agonist mode. Q8NER1. AID 540275; in the data active means activation above about 80%; inconclusive means between about 30% and that limit; further: 0% is about no effect
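TRPV1-expressing cells were cultured overnight at 35.5C and loaded with Fluo-8 calcium dye for 40 to 90 min at room temperature. After a 10 s baseline, compound was added and calcium influx was read kinetically for 3 min (ex 480/em 520 nm).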
Starred values were filed as active, the others as inactive; ? = inconclusive; . = no result shown. This is a sample that favours compounds with a hit; in the whole collection about 4.2% have one here.

SMILES | D1 potentiator | D1 ag | TRPV1 PAM | D1 antag | TRPV1 agonist
c1ccc(Cc2noc(CN3CCCN(C4Cc5ccccc5C4)CC3)n2)cc1 | -3 | -1 | 4 | 0 | 0
COc1ccc(C2C(C(=O)N3CCN(c4ccccc4)CC3)c3ccccc3C(=O)N2C)cc1OC (stereo not given) | -2 | 2 | 7 | -5 | 5
CCC(C(=O)NCCc1cc(OC)ccc1OC)n1nc(C)c2sc3ccccc3c2c1=O (stereo not given) | 1 | 1 | . | -7 | .
CSc1cccc(N2CC(C(=O)Nc3ccccc3N3CCCC3)CC2=O)c1 (stereo not given) | -8 | 1 | -3 | -32* | 22
CCn1c(SCc2ccc(Cl)cc2Cl)nc2nc3c(cc2c1=O)CCCC3 | 1 | 1 | -4 | -43* | 2
Cc1ccc(OCCN2CCNCC2)c([N+](=O)[O-])c1 | -1 | 5 | 12 | 14 | -1
CCc1ccc(C(=O)CCC(=O)Nc2ccc(OC)c(S(=O)(=O)N3CCCCC3)c2)cc1 | . | 7 | -6 | -41* | 5
CCOc1ccc(-c2cnc(NCc3cccc4ccccc34)n2CCOC)cc1 | -6 | 18 | 2 | -58* | 3
COc1ccc(Cl)cc1NC(=O)Nc1cccc([N+](=O)[O-])c1C | -17 | 7 | -7 | -64* | 0
Cc1onc(-c2ccccc2Cl)c1C(=O)NCc1ccccn1 | 1 | 3 | -4 | 2 | 1
Cc1cc(OCC(=O)Nc2ccncc2)ccc1Br | -2 | 13 | 3 | -32* | ?
O=C(CCNS(=O)(=O)c1ccc2c(c1)CCCC(=O)N2)NCc1ccccc1Cl | 2 | 0 | . | -16 | .
Cn1nnnc1Sc1ncnc2scc(-c3cccc(Cl)c3)c12 | 6 | 4 | . | 14 | .
Oc1c(CN2CCN(c3ccccc3)CC2)cc(Br)c2cccnc12 | -3 | 0 | 23 | -87* | -2
Cc1ccc(CCNc2nc3c(S(=O)(=O)c4ccc(C)cc4)nnn3c3ccsc23)cc1 | -6 | 0 | . | -4 | .
CN(C)c1nc(SCC#N)nc(N(C)C)n1 | -8 | 0 | -5 | -74* | 4
Oc1ccc(/C=N/n2c(C3CCCCC3)n[nH]c2=S)c(O)c1 | -7 | 5 | 9 | -5 | 1
Cc1ccc(NS(=O)(=O)c2c(C)nc3sc(C)c(C)n3c2=O)cc1F | -1 | 11 | . | -12 | .
CCOCCCNCc1ccc(OC)cc1 | -3 | 0 | 6 | 0 | -3
COc1cc(C(=O)NC(=S)Nc2ccc3c(c2)OCO3)cc(OC)c1OC | -5 | 0 | 4 | -35* | -2
CN(Cc1cccs1)C(=O)c1cc(S(=O)(=O)N2CCOCC2)ccc1N1CCCC1 | 2 | 0 | 14 | -31* | 8
COC(=O)Cn1cc(/C=N/NC(=O)c2ccc(C#N)cc2F)c2ccccc21 | 2 | 5 | 19 | -39* | 0
CC#CC[N+](C)(C)CCCCCCCCCCCC | 3 | 34* | -15 | 6 | 9
Cc1ccc(NC(=O)CSc2nc(=O)n(Cc3ccco3)c3c2CCC3)cc1F | -2 | 1 | . | . | .
Cc1ccc(CN(Cc2ccco2)C(=O)c2oc3ccc(C)cc3c2C)cc1 | -2 | 37* | . | 12 | .
SMILES | D1 potentiator | D1 ag | TRPV1 PAM | D1 antag | TRPV1 agonist
N/C(Cc1nc(-c2ccc(Br)cc2)cs1)=N\O | 7 | 2 | -14 | -47* | 16
Cc1cccc(C)c1NC(=O)c1ccc2c(c1)nnn2C1CCCC1 | -1 | 4 | . | -11 | .
COc1ccc(-n2ccnc2SCC(=O)Nc2cccc(OC)c2)cc1 | -4 | 8 | . | -18 | .
CCOc1ccc(C(=O)NCC(=O)NCC2CCCCC2)cc1OCC | 2 | 1 | 0 | -34* | 0
CCOc1ccccc1NC(=O)CN(c1ccc(OC)cc1OC)S(=O)(=O)c1ccccc1[N+](=O)[O-] | -7 | 5 | 2 | -44* | -2
Clc1cccc(-c2ccc(/C=N/n3cnnc3)o2)c1Cl | -5 | 1 | 1 | -61* | 7
COc1ccc(N=C2S/C(=C\c3ccc(N4CCOCC4)o3)C(=O)N2CCc2c[nH]c3ccccc23)cc1 | -4 | 17 | 19 | -30* | 8
CC(C)NC(=O)c1ccc2c(=O)n(CC3CCCO3)c(=S)[nH]c2c1 (stereo not given) | -2 | 3 | 143* | -23 | -8
COc1cc(C(=O)NNC(=O)C2CCC2)cc(OC)c1OC | -5 | 3 | 6 | -48* | 2
Cc1ccc(NC(=O)CN(C)C(=O)c2ccccc2OCc2c(C)noc2C)cc1 | -2 | -1 | 6 | -5 | -3
CC(C)(C)c1ccc(/C=C/C(=O)Nc2ccncc2)cc1 | 2 | 12 | -4 | -12 | 96*
O=C1CCN2C=Nc3cccc4ccc1c2c34 | -4 | 170* | -19 | -1 | ?
CN1CCN(CCCNC(=O)c2nnc(Cc3c(F)cccc3Cl)o2)CC1 | -2 | 1 | 1 | 47 | 4
O=C(OCC(=O)N1CCN(c2ccccc2)CC1)c1ccccc1[N+](=O)[O-] | -16 | 3 | 6 | -36* | 3
CCOC(=O)c1cccc(NC(=O)CC2C(=O)N(c3ccc(OC)cc3)C(=O)N2C2CCCC2)c1 (stereo not given) | -4 | 7 | . | -35* | .
NCC(c1ccccc1Cl)c1c[nH]c2ccccc12 (stereo not given) | -2 | 17 | 8 | -9 | 6
COc1ccc(S(=O)(=O)N(Cc2nc(-c3ccc(C)cc3)no2)C2CCCCC2)cc1 | -1 | 11 | . | 7 | .
Cc1ccc2nc(NC(=O)CSc3nc4ccccc4o3)sc2c1 | 2 | 3 | 1 | 16 | 0
O=S(=O)(c1ccc2c(c1)OCCO2)N1CCN(S(=O)(=O)c2ccccc2F)CC1 | 18 | 3 | . | -7 | .
CCOc1ccc(-c2noc(CSc3nnc(Cc4ccccc4)n3-c3cccc(C)c3)n2)cc1 | 1 | 38* | . | -4 | .
CCNc1cc(S(=O)(=O)C(F)(F)F)ccc1N | -3 | 22 | -5 | -38* | 14
Clc1ccccc1C(c1ccccc1)(c1ccccc1)n1ccnc1 | 5 | 6 | -11 | -34* | ?
Cc1ccccc1C(=O)OCc1cc(=O)n2nc(C(C)C)sc2n1 | 0 | 3 | . | -28 | .
CCOC(=O)C1CCN(Cc2cc(=O)oc3cc(C)ccc23)CC1 | -1 | 3 | ? | -7 | 9
COc1ccc2c(c1)CC(C(=O)NCCCN1CCN(c3cccc(Cl)c3)CC1)CO2 (stereo not given) | -2 | 21 | . | -6 | .
Cc1ccc(NC(=O)CSC2=NN3CCCC(=O)N=C3S2)cc1Cl | . | 25 | -4 | -39* | -2

Screens as filed in PubChem BioAssay.
